# Assay results taken from PubChem BioAssay (NCI).
# Compounds without any hit were thinned out: in the full panel of roughly 79,000, 15% have a hit. A number with no mark means an inactive call. Calls of active or inactive are those of the source. Rule as the data show it: active = growth inhibition above about 70%; inactive = the rest.
# Experiments:
# [1] = NCI Yeast Anticancer Drug Screen. Data for the wt1 strain (AID 149);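 also: 0% = growth of vehicle-treated wt1 cultures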; details: S. cerevisiae wt1 strain (SPY 50644) growth inhibition, stronger effect = higher value
# In short: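 The wt1 strain was treated with compounds, and growth was compared with vehicle-treated cultures to give inhibition.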
# [2] = NCI Yeast Anticancer Drug Screen. Data for the rad50EPP+ strain (AID 151);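 also: 0% = growth of vehicle-treated control cultures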; details: S. cerevisiae rad50 mutant strain, stronger effect = higher value
# In short: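 One strain with a rad50 alteration (rad50EPP+) was compound-treated, its growth then compared to that of vehicle controls.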
# [3] = NCI Yeast Anticancer Drug Screen. Data for the mgt1 strain (AID 153); details: S. cerevisiae mgt1 mutant growth inhibition, stronger effect = higher value
# In short: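 After exposure of the mgt1 yeast mutant to compound, growth was measured and reported as inhibition compared with vehicle controls.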
# [4] = NCI Yeast Anticancer Drug Screen. Data for the rad50 strain (AID 155);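 also: 0% = growth of vehicle-only cultures of the same strain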; details: S. cerevisiae rad50 strain growth inhibition, stronger effect = higher value
# In short: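 Cells are treated with compound, grown, and their growth is then scored against vehicle-only cultures of the same repair-deficient yeast strain.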
# [5] = NCI Yeast Anticancer Drug Screen. Data for the mec2-1 strain (AID 157); details: S. cerevisiae mec2-1 strain, stronger effect = higher value
# In short: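 Test agents were screened against the mec2-1 yeast strain, with defined DNA repair or cell cycle alteration. Growth was scored as inhibition against vehicle-only controls.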
# [6] = NCI Yeast Anticancer Drug Screen. Data for the rad14 strain (AID 159);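 also: 0% = growth of vehicle-treated control cultures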; details: S. cerevisiae rad14 strain growth inhibition, stronger effect = higher value
# In short: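 Readout: yeast growth inhibition, referenced to vehicle-only cultures. Strain bears a defined alteration in DNA damage repair.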
# [7] = NCI Yeast Anticancer Drug Screen. Data for the sgs1 mgt1 strain (AID 161);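 also: 0% = growth of cultures given vehicle only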; details: S. cerevisiae sgs1 mgt1 strain, stronger effect = higher value
# In short: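 Read-out: growth inhibition vs vehicle controls. Cells: mutant yeast strain deficient in DNA damage repair.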
# [8] = NCI Yeast Anticancer Drug Screen. Data for the CLN2oe strain (AID 163);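 also: 0% = growth of vehicle-only control cultures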; details: S. cerevisiae CLN2oe strain, stronger effect = higher value
# In short: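 Here, growth inhibition in a cell-cycle-altered yeast strain after compound exposure was quantified against vehicle control growth.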
# [9] = NCI Yeast Anticancer Drug Screen. Data for the cln2 rad14 strain (AID 165);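 also: 0% = growth equal to vehicle treated cultures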; details: S. cerevisiae cln2 rad14 strain, stronger effect = higher value
# In short: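 Growth of compound-exposed yeast (cln2 rad14 genotype) measured and expressed as inhibition relative to vehicle.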
# [10] = NCI Yeast Anticancer Drug Screen. Data for the bub3 strain (AID 167); details: S. cerevisiae bub3 mutant strain, stronger effect = higher value
# In short: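 Part of a panel of yeast mutants defective in DNA damage repair or cell cycle regulation. Each strain is grown with compound, and inhibition is calculated relative to solvent-treated cultures.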
# [11] = NCI Yeast Anticancer Drug Screen. Data for the wt2 strain (AID 169);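 also: 0% = growth of vehicle-treated yeast cultures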; details: S. cerevisiae wt2 strain growth inhibition, stronger effect = higher value
# In short: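 Genetically defined yeast strains from a DNA-repair/cell-cycle panel were used. Compound-exposed yeast growth was measured, and the inhibition was calculated relative to vehicle treatment.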
# [12] = NCI Yeast Anticancer Drug Screen. Data for the mlh1 strain (AID 171);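 also: 0% = growth of vehicle-treated control cultures of the same strain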; details: S. cerevisiae mlh1 strain growth inhibition, stronger effect = higher value
# In short: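 Here the genetically defined yeast mutant is grown with each compound, and the extent to which its growth falls below that of vehicle-exposed cells is reported.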
# [13] = NCI Yeast Anticancer Drug Screen. Data for the sgs1 strain (AID 173);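 also: 0% = growth of vehicle-only control cultures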; details: S. cerevisiae sgs1 mutant, stronger effect = higher value
# In short: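 Relative growth inhibition, referenced to vehicle, was determined in a yeast strain with a defined alteration affecting DNA damage repair or cell cycle control after compound exposure.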
# [14] = NCI Yeast Anticancer Drug Screen. Data for the mlh1 rad18 strain (AID 175); details: S. cerevisiae mlh1 rad18 strain growth inhibition, stronger effect = higher value
# In short: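 In this whole-cell yeast screen, a strain with altered DNA damage repair is challenged with compound, and its growth is measured against matched vehicle-treated controls.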
# [15] = NCI Yeast Anticancer Drug Screen. Data for the rad18 strain (AID 177); details: S. cerevisiae rad18 mutant growth inhibition, stronger effect = higher value
# In short: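 Screen uses a yeast strain with a defined lesion in DNA damage repair; compound effect is read as loss of growth compared to untreated vehicle cultures.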
# [16] = at 5.0 µM (retest, dose inferred, filed as 0.5)
# [17] = at 50.0 µM (retest, dose inferred, filed as 5.0)
structure (smiles),measurement,setting,value
Cc1nc2ccccc2c(=O)n1NC(=O)c1ccc(CS)cc1,growth inhibition,[1]; at 1.2 µM,8%
same,growth inhibition,[1]; at 3.7 µM,1%
same,growth inhibition,[1]; at 11.0 µM,4%
same,growth inhibition,[1]; at 33.0 µM,17%
same,growth inhibition,[1]; at 100.0 µM,96% (active)
same,growth inhibition,[2]; at 1.2 µM,-9%
same,growth inhibition,[2]; at 3.7 µM,4%
same,growth inhibition,[2]; at 11.0 µM,-3%
same,growth inhibition,[2]; at 33.0 µM,23%
same,growth inhibition,[2]; at 100.0 µM,85% (active)
same,growth inhibition,[3]; at 1.2 µM,-11%
same,growth inhibition,[3]; at 3.7 µM,-12%
same,growth inhibition,[3]; at 11.0 µM,-17%
same,growth inhibition,[3]; at 33.0 µM,6%
same,growth inhibition,[3]; at 100.0 µM,86% (active)
same,growth inhibition,[4]; at 1.2 µM,7%
same,growth inhibition,[4]; at 3.7 µM,3%
same,growth inhibition,[4]; [16],-24%
same,growth inhibition,[4]; at 11.0 µM,4%
same,growth inhibition,[4]; at 33.0 µM,23%
same,growth inhibition,[4]; [17],9%
same,growth inhibition,[4]; at 50.0 µM,66.2%
same,growth inhibition,[4]; at 100.0 µM,97% (active)
same,growth inhibition,[5]; at 1.2 µM,-16%
same,growth inhibition,[5]; at 3.7 µM,-4%
same,growth inhibition,[5]; [16],-27%
same,growth inhibition,[5]; at 11.0 µM,-13%
same,growth inhibition,[5]; at 33.0 µM,23%
same,growth inhibition,[5]; [17],1%
same,growth inhibition,[5]; at 50.0 µM,76.2% (active)
same,growth inhibition,[5]; at 100.0 µM,97% (active)
same,growth inhibition,[6]; at 1.2 µM,-21%
same,growth inhibition,[6]; at 3.7 µM,-23%
same,growth inhibition,[6]; at 11.0 µM,-25%
same,growth inhibition,[6]; at 33.0 µM,26%
same,growth inhibition,[6]; at 100.0 µM,95% (active)
same,growth inhibition,[7]; [16],-14%
same,growth inhibition,[7]; [17],3%
same,growth inhibition,[7]; at 50.0 µM,65.5%
same,growth inhibition,[8]; at 1.2 µM,2%
same,growth inhibition,[8]; at 3.7 µM,-17%
same,growth inhibition,[8]; at 11.0 µM,-6%
same,growth inhibition,[8]; at 33.0 µM,22%
same,growth inhibition,[8]; at 100.0 µM,95% (active)
same,growth inhibition,[9]; [16],-29%
same,growth inhibition,[9]; [17],6%
same,growth inhibition,[9]; at 50.0 µM,31.9%
same,growth inhibition,[10]; at 1.2 µM,16%
same,growth inhibition,[10]; at 3.7 µM,-6%
same,growth inhibition,[10]; [16],-13%
same,growth inhibition,[10]; at 11.0 µM,16%
same,growth inhibition,[10]; at 33.0 µM,45%
same,growth inhibition,[10]; [17],41%
same,growth inhibition,[10]; at 50.0 µM,-8.65%
same,growth inhibition,[10]; at 100.0 µM,96% (active)
same,growth inhibition,[11]; at 1.2 µM,4%
same,growth inhibition,[11]; at 3.7 µM,7%
same,growth inhibition,[11]; at 11.0 µM,9%
same,growth inhibition,[11]; at 33.0 µM,16%
same,growth inhibition,[11]; at 100.0 µM,92% (active)
same,growth inhibition,[12]; at 1.2 µM,0%
same,growth inhibition,[12]; at 3.7 µM,12%
same,growth inhibition,[12]; at 11.0 µM,16%
same,growth inhibition,[12]; at 33.0 µM,36%
same,growth inhibition,[12]; at 100.0 µM,95% (active)
same,growth inhibition,[13]; at 1.2 µM,15%
same,growth inhibition,[13]; at 3.7 µM,11%
same,growth inhibition,[13]; at 11.0 µM,20%
same,growth inhibition,[13]; at 33.0 µM,61%
same,growth inhibition,[13]; at 100.0 µM,95% (active)
same,growth inhibition,[14]; [16],-51%
same,growth inhibition,[14]; [17],71% (active)
same,growth inhibition,[14]; at 50.0 µM,65%
same,growth inhibition,[15]; at 1.2 µM,9%
same,growth inhibition,[15]; at 3.7 µM,12%
same,growth inhibition,[15]; at 11.0 µM,2%
same,growth inhibition,[15]; at 33.0 µM,40%
same,growth inhibition,[15]; at 100.0 µM,96% (active)
